# From publication PMC8384837, “Expanding the binding specificity for RNA recognition by a PUF domain”
# Substitutions are numbered along the chain they refer to.
# Tests used:
# Assay in all cases: yeast three-hybrid, YBZ-1, SC-Leu-His + 0.5 mM 3-AT, 4 days
# Settings in all cases: tags: N-Gal4 AD-HA kept; label: inside an RPR1-promoter hybrid RNA with tandem MS2 sites; ssRNA
# PUM1 PUF domain R1-RYT = PUM1 PUF domain R1-RYT (Homo sapiens, UniProt Q14671 828-1176, S863R;R864Y;Q867T)
# In short: (§1)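 Each repeat of the Pumilio-1 PUF domain was randomized at its three base-contacting residues, and these libraries were co-expressed from a centromeric plasmid with matching RNA elements in strain YBZ-1. After four days on SC-Leu (input) or SC-Leu-His + 0.5 mM 3-AT (selection), the repeat regions were PCR-amplified and Illumina-sequenced. The interaction score compares variant frequency between input and selection as a log change, computed in log2 with a pseudocount of 1 for absent variants.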
# PUM1 PUF domain R3-VCK = PUM1 PUF domain R3-VCK (Homo sapiens, UniProt Q14671 828-1176, C935V;R936C;Q939K)
# In short: as §1
# PUM1 PUF domain R7-RRD = PUM1 PUF domain R7-RRD (Homo sapiens, UniProt Q14671 828-1176, S1079R;N1080R;E1083D)
# In short: as §1
# PUM1 PUF domain R2-RRM = PUM1 PUF domain R2-RRM (Homo sapiens, UniProt Q14671 828-1176, N899R;Y900R;Q903M)
# In short: as §1
# PUM1 PUF domain R2-DFE = PUM1 PUF domain R2-DFE (Homo sapiens, UniProt Q14671 828-1176, N899D;Y900F;Q903E)
# In short: as §1
# PUM1 PUF domain R2-CYP = PUM1 PUF domain R2-CYP (Homo sapiens, UniProt Q14671 828-1176, N899C;Q903P)
# In short: as §1
# PUM1 PUF domain R2-RRS = PUM1 PUF domain R2-RRS (Homo sapiens, UniProt Q14671 828-1176, N899R;Y900R;Q903S)
# In short: as §1
# PUM1 PUF domain R6-FRQ = target: T1, PUM1 PUF domain R6-FRQ (Homo sapiens, UniProt Q14671 828-1176, N1043F;Y1044R)
# T1 sequence: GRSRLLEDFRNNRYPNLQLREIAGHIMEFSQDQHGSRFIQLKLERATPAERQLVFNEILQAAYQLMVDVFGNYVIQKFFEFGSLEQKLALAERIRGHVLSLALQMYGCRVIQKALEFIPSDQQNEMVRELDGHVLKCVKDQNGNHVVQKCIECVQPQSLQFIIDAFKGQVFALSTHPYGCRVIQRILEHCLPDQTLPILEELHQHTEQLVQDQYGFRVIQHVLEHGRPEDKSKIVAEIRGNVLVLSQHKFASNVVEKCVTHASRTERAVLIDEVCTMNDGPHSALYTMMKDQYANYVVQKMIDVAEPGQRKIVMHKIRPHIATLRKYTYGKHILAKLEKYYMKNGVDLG
# In short: as §1
# PUM1 PUF domain R5-PRL = PUM1 PUF domain R5-PRL (Homo sapiens, UniProt Q14671 828-1176, C1007P;Q1011L)
# In short: as §1
# PUM1 PUF domain R6-RFI = target: T2, PUM1 PUF domain R6-RFI (Homo sapiens, UniProt Q14671 828-1176, N1043R;Y1044F;Q1047I)
# T2 sequence: T1 sequence with F216R, R217F, Q220I
# In short: as §1
# PUM1 PUF domain R5-RNC = PUM1 PUF domain R5-RNC (Homo sapiens, UniProt Q14671 828-1176, C1007R;R1008N;Q1011C)
# In short: as §1
# PUM1 PUF domain R6-GYM = target: T3, PUM1 PUF domain R6-GYM (Homo sapiens, UniProt Q14671 828-1176, N1043G;Q1047M)
# T3 sequence: T1 sequence with F216G, R217Y, Q220M
# In short: as §1
# PUM1 PUF domain R5-RKT = PUM1 PUF domain R5-RKT (Homo sapiens, UniProt Q14671 828-1176, C1007R;R1008K;Q1011T)
# In short: as §1
# PUM1 PUF domain R7-GTS = PUM1 PUF domain R7-GTS (Homo sapiens, UniProt Q14671 828-1176, S1079G;N1080T;E1083S)
# In short: as §1
# PUM1 PUF domain R4-SHF = PUM1 PUF domain R4-SHF (Homo sapiens, UniProt Q14671 828-1176, N971S;Q975F)
# In short: as §1
# PUM1 PUF domain R5-MYW = PUM1 PUF domain R5-MYW (Homo sapiens, UniProt Q14671 828-1176, C1007M;R1008Y;Q1011W)
# In short: as §1
# PUM1 PUF domain R5-SNN = PUM1 PUF domain R5-SNN (Homo sapiens, UniProt Q14671 828-1176, C1007S;R1008N;Q1011N)
# In short: as §1
# PUM1 PUF domain R3-RSY = PUM1 PUF domain R3-RSY (Homo sapiens, UniProt Q14671 828-1176, C935R;R936S;Q939Y)
# In short: as §1
# PUM1 PUF domain R3-RAL = PUM1 PUF domain R3-RAL (Homo sapiens, UniProt Q14671 828-1176, C935R;R936A;Q939L)
# In short: as §1
# PUM1 PUF domain R4-FNQ = PUM1 PUF domain R4-FNQ (Homo sapiens, UniProt Q14671 828-1176, N971F;H972N)
# In short: as §1
sequence,measurement,setting,value
GGCUAGAACUAGUGGAUCCCCCGGCGCCCGGCGGCUCGAGCCCGGGUAAGUGUAAAUGGUCUGCAUGCCGCCGGGCGCCAUGCCUGCAGGUCGACUCUAGAAAACAUG,binding signal,PUM1 PUF domain R1-RYT,0.45 log2 enrichment (interaction score)
GGCUAGAACUAGUGGAUCCCCCGGCGCCCGGCGGCUCGAGCCCGGGUAAGUGUAAGUAGUCUGCAUGCCGCCGGGCGCCAUGCCUGCAGGUCGACUCUAGAAAACAUG,binding signal,PUM1 PUF domain R3-VCK,1.58 log2 enrichment (interaction score)
GGCUAGAACUAGUGGAUCCCCCGGCGCCCGGCGGCUCGAGCCCGGGUAAGUCUAAAUAGUCUGCAUGCCGCCGGGCGCCAUGCCUGCAGGUCGACUCUAGAAAACAUG,binding signal,PUM1 PUF domain R7-RRD,2.84 log2 enrichment (interaction score)
GGCUAGAACUAGUGGAUCCCCCGGCGCCCGGCGGCUCGAGCCCGGGUAAGUGUAAAGAGUCUGCAUGCCGCCGGGCGCCAUGCCUGCAGGUCGACUCUAGAAAACAUG,binding signal,PUM1 PUF domain R2-RRM,2.71 log2 enrichment (interaction score)
same,binding signal,PUM1 PUF domain R2-DFE,7.89 log2 enrichment (interaction score)
same,binding signal,PUM1 PUF domain R2-CYP,2.3 log2 enrichment (interaction score)
same,binding signal,PUM1 PUF domain R2-RRS,2.87 log2 enrichment (interaction score)
GGCUAGAACUAGUGGAUCCCCCGGCGCCCGGCGGCUCGAGCCCGGGUAAGUGUAAAUAGUCUGCAUGCCGCCGGGCGCCAUGCCUGCAGGUCGACUCUAGAAAACAUG,binding signal,PUM1 PUF domain R6-FRQ,2.83 log2 enrichment (interaction score)
same,binding signal,PUM1 PUF domain R5-PRL,3.53 log2 enrichment (interaction score)
same,binding signal,PUM1 PUF domain R6-RFI,2.68 log2 enrichment (interaction score)
same,binding signal,PUM1 PUF domain R5-RNC,1.15 log2 enrichment (interaction score)
same,binding signal,PUM1 PUF domain R6-GYM,3.33 log2 enrichment (interaction score)
GGCUAGAACUAGUGGAUCCCCCGGCGCCCGGCGGCUCGAGCCCGGGUAAGUGUCAAUAGUCUGCAUGCCGCCGGGCGCCAUGCCUGCAGGUCGACUCUAGAAAACAUG,binding signal,PUM1 PUF domain R5-PRL,0.34 log2 enrichment (interaction score)
same,binding signal,PUM1 PUF domain R5-RKT,2.84 log2 enrichment (interaction score)
same,binding signal,PUM1 PUF domain R5-RNC,3.93 log2 enrichment (interaction score)
GGCUAGAACUAGUGGAUCCCCCGGCGCCCGGCGGCUCGAGCCCGGGUAAGUUUAAAUAGUCUGCAUGCCGCCGGGCGCCAUGCCUGCAGGUCGACUCUAGAAAACAUG,binding signal,PUM1 PUF domain R7-RRD,4.81 log2 enrichment (interaction score)
same,binding signal,PUM1 PUF domain R7-GTS,2.61 log2 enrichment (interaction score)
GGCUAGAACUAGUGGAUCCCCCGGCGCCCGGCGGCUCGAGCCCGGGUAAGUGUACAUAGUCUGCAUGCCGCCGGGCGCCAUGCCUGCAGGUCGACUCUAGAAAACAUG,binding signal,PUM1 PUF domain R4-SHF,5.41 log2 enrichment (interaction score)
GGCUAGAACUAGUGGAUCCCCCGGCGCCCGGCGGCUCGAGCCCGGGUAAGUGUUAAUAGUCUGCAUGCCGCCGGGCGCCAUGCCUGCAGGUCGACUCUAGAAAACAUG,binding signal,PUM1 PUF domain R5-MYW,3.48 log2 enrichment (interaction score)
same,binding signal,PUM1 PUF domain R5-PRL,4.51 log2 enrichment (interaction score)
same,binding signal,PUM1 PUF domain R5-SNN,4.07 log2 enrichment (interaction score)
GGCUAGAACUAGUGGAUCCCCCGGCGCCCGGCGGCUCGAGCCCGGGUAAGUGUAAUUAGUCUGCAUGCCGCCGGGCGCCAUGCCUGCAGGUCGACUCUAGAAAACAUG,binding signal,PUM1 PUF domain R3-RSY,2.82 log2 enrichment (interaction score)
same,binding signal,PUM1 PUF domain R3-RAL,3.32 log2 enrichment (interaction score)
same,binding signal,PUM1 PUF domain R3-VCK,2.57 log2 enrichment (interaction score)
GGCUAGAACUAGUGGAUCCCCCGGCGCCCGGCGGCUCGAGCCCGGGUAAGUGUAAAUCGUCUGCAUGCCGCCGGGCGCCAUGCCUGCAGGUCGACUCUAGAAAACAUG,binding signal,PUM1 PUF domain R1-RYT,5.12 log2 enrichment (interaction score)
GGCUAGAACUAGUGGAUCCCCCGGCGCCCGGCGGCUCGAGCCCGGGUAAGUGUAAAAAGUCUGCAUGCCGCCGGGCGCCAUGCCUGCAGGUCGACUCUAGAAAACAUG,binding signal,PUM1 PUF domain R2-CYP,5.81 log2 enrichment (interaction score)
same,binding signal,PUM1 PUF domain R2-RRS,1.22 log2 enrichment (interaction score)
GGCUAGAACUAGUGGAUCCCCCGGCGCCCGGCGGCUCGAGCCCGGGUAAGUGUAUAUAGUCUGCAUGCCGCCGGGCGCCAUGCCUGCAGGUCGACUCUAGAAAACAUG,binding signal,PUM1 PUF domain R4-FNQ,4.16 log2 enrichment (interaction score)
